Our source for the growth inhibition values is PubChem BioAssay (NCI).

Compounds without any hit were thinned out: in the full panel of roughly 79,000, 15% have a hit. Unmarked numbers belong to inactive results. Activity calls are given as the source filed them. Rule as the data show it: active = growth inhibition above about 70%; inactive = the rest.

This test in a line: NCI Yeast Anticancer Drug Screen. Data for the sgs1 strain (AID 173).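 Also: 0% = growth of vehicle-only control cultures.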 As to conditions: S. cerevisiae sgs1 mutant, hits give high values. On the procedure: Growth inhibition of yeast strains with defined genetic alterations is measured as a screen for potential anti-cancer activity. Selected strains with alterations in DNA damage repair or cell cycle control were exposed to compounds and growth inhibition was measured relative to vehicle treated controls. The strain used in this assay is sgs1

Consider `CCN1CCC(O)(c2ccc(Oc3ccc(Cl)cc3)cc2)C(C(=O)c2ccc(Oc3ccc(Cl)cc3)cc2)C1` (stereo not given), for which the growth inhibition (at 1.2 µM) is -27%; the growth inhibition (at 3.7 µM) was 63%; the growth inhibition (at 11.0 µM) was 20%; the growth inhibition (at 33.0 µM) was 11%; the growth inhibition (at 100.0 µM) is 33%.
On to `O=[N+]([O-])c1cn[n+]([O-])c2ccccc12`, for which the growth inhibition reads like this: (at 1.2 µM) 40%; (at 3.7 µM) 71% (active); (at 11.0 µM) 84% (active); (at 33.0 µM) 98% (active); (at 100.0 µM) 98% (active).
For `C/C(=N/NC(=S)Nc1ccccc1C)c1ccccn1`, the growth inhibition reads like this: (at 1.2 µM) -6%; (at 3.7 µM) -5%; (at 11.0 µM) -5%; (at 33.0 µM) -7%; (at 100.0 µM) -6%.
Consider `CCOC(=O)/C(=C\c1ccc(F)cc1)C(C)=O`, for which the growth inhibition is, setting by setting: (at 1.2 µM) -2%; (at 3.7 µM) 22%; (at 11.0 µM) 72% (active); (at 33.0 µM) 97% (active); (at 100.0 µM) 98% (active).
On to `CCOC(=O)/C(=C\c1cccc(C)c1)C(C)=O`, for which the growth inhibition (at 1.2 µM) was 22%; the growth inhibition (at 3.7 µM) is 51%; the growth inhibition (at 11.0 µM) was 84% (active); the growth inhibition (at 33.0 µM) was 94% (active); the growth inhibition (at 100.0 µM) was 98% (active).
As to `Fc1cc(F)c(F)c(S)c1F`, the growth inhibition is, setting by setting: (at 1.2 µM) -34%; (at 3.7 µM) -37%; (at 11.0 µM) -27%; (at 33.0 µM) 54%; (at 100.0 µM) 98% (active).
Taken in the same sequence, the figures for `CC(=O)CC(c1ccccc1)c1c(O)c2ccccc2oc1=O` (stereo not given) were 11%, 14%, 7%, 42% and 84% (active).
The matching figures for `O=[N+]([O-])/C=C/c1cc2ccc3ccccc3c2[nH]1`: 39%, 72% (active), 89% (active), 94% (active) and 92% (active).
